UBC13 polyUb = UBC13 polyubiquitin chain formation inhibitors, primary screen, biochemical, TR-FRET, uHTS; inhibition, % at 20 µM; 330,000 compounds, 0.47% hits; in the data active means inhibition above about 45%, passing the limit was not always enough
FID counter = compounds displacing fluorescent DNA intercalator, primary screen, artefact control for HCV NS3 helicase inhibitor project, biochemical, FID fluorescence. DNA fluorescent intercalator displacement. inhibition, % at 7.9 µM. 290,000 compounds, 0.17% hits. AID 1845, 2009; in the data active means inhibition above about 37%;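 further: 0% = vehicle and 100% = reference compound; higher means more ethidium bromide displaced from hairpin DNA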
MIN6 prolif-1 = inducers of MIN6 beta-cell proliferation, primary screen, ATP luminescence, uHTS. MIN6 cells proliferation, ATPlite luminescence, 48 h; cells starved in 0.2% serum; 100% = growth in 10% serum. proliferation, % at 10 µM. 330,000 compounds, 0.29% hits. AID 2380, 2010;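 active means compounds whose signal lies at least 3.5 SD above the mean of all wells on their plate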;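 further: 0% = DMSO-treated cells in low-serum medium and 100% = 10% serum control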
RAD54 branch = inhibitors of human RAD54 branch migration, primary screen, biochemical, fluorescence, single point; 360,000 compounds, 0.14% hits; AID 602329, 2012; inhibition, % at 10.4 µM; RAD54 Holliday junction branch migration, FAM/BHQ fluorescence;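 active means mean normalized replicate activity at least 40 and at least half of replicates scoring 40 or more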;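 further: 0% = median of neutral control wells and 100% = median of positive control wells; inhibitors cause a drop in the FAM fluorescence signal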
PREPL inhibitor = PREPL enzyme inhibitors, primary screen, biochemical, fluorescence polarization; recombinant PREPL, fluorescence polarization activity-based probe; 320,000 compounds, 0.68% hits; inhibition, % at 5.96 µM; Prolyl endopeptidase-like (Homo sapiens), Q4J6C6; AID 2751, 2010; in the data active means inhibition above about 43%;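 further: 0% = enzyme with DMSO and 100% = wells lacking enzyme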
Target sequence (Q4J6C6 whole entry, looked up): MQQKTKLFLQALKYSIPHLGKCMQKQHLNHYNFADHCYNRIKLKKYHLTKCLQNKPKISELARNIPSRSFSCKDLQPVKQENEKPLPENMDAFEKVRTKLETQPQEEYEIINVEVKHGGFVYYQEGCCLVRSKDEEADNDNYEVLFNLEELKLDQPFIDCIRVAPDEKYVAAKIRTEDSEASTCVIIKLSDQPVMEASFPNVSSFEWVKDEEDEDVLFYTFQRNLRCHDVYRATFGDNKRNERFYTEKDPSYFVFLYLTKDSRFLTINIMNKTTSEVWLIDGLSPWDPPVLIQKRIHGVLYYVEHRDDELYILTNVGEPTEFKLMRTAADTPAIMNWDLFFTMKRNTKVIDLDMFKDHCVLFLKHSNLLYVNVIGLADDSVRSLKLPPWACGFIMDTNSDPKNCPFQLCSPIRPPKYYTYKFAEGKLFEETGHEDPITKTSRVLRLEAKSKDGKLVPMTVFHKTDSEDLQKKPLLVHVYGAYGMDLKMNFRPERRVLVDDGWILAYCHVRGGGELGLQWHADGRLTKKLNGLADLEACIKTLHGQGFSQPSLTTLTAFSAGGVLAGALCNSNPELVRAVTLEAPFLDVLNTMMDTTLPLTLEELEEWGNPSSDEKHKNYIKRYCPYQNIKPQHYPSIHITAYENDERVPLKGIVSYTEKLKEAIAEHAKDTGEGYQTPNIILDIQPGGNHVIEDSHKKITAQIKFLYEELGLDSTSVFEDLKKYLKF
RAD52 anneal inh = RAD52 DNA annealing inhibitors, primary screen, biochemical, FRET, single point, set 2 | DNA repair protein RAD52 homolog (Homo sapiens), P43351 | recombinant RAD52 DNA annealing, FRET fluorescence | inhibition, % at 18.7 µM | 360,000 compounds, 0.46% hits | AID 651710, 2012;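 active means every replicate showing at least 50% inhibition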
MIN6 prolif-2 = inducers of beta-cell proliferation in MIN6, confirmation, MIN6 cells, mouse; shares compounds with MIN6 prolif-1; ATPlite luminescence, 48 h; cells kept in 0.2% serum; scaled between 0.2% and 10% serum; 920 tested, under 10 active; proliferation increase, % at 50 µM; AID 463095, 2010;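 active means proliferation increase above 40% at any of the four tested concentrations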
Active calls of the source: *; x = no result given. Sampled rows, rich in hits. Any-hit rate of the full collection: about 1.3%.

SMILES	UBC13 polyUb	FID counter	MIN6 prolif-1	RAD54 branch	PREPL inhibitor	RAD52 anneal inh	MIN6 prolif-2
CN1C(=O)c2cc(NC(=O)c3cccc(F)c3)ccc2OC[C@@H]2O[C@H](CC(=O)O)CC[C@@H]21	x	x	x	-6	x	x	x
Cc1ccc(N(CC(=O)NC2CCCC2)C(=O)CCC(=O)Nc2nccs2)c(C)c1	-2	-44	21*	-3	-2	-6	-1
C#CCOCCOCCOCCNc1nc(N2CCN(C(=O)[C@H]([C@@H](C)CC)n3cc([C@@H](N)CC(C)C)nn3)CC2)nc(N2CCN(C(=O)[C@H](Cc3cc4ccccc4[nH]3)n3cc([C@@H](N)CC(C)C)nn3)CC2)n1	40	x	4	x	x	x	x
CCOc1ncccc1C(=O)OC(C)C(=O)Nc1ccc(Cl)cn1 (stereo not given)	-6	x	13*	-6	x	-19	-1
O=C(c1ccccc1Br)N1CCN(c2ccc([N+](=O)[O-])c(N3CCOCC3)c2)CC1	-39	-31	-2	x	13	1	x
CC(O)CNc1cc(N)c([N+](=O)[O-])cc1[N+](=O)[O-] (stereo not given)	-54	-8	0.0*	x	10	x	2
COc1cc(NC(=O)c2ccccc2F)c(OC)cc1NC(=O)CN1CCCCC1	6	-1	9.3*	7	15	8	-6
O=C(C[C@H]1CC[C@H]2[C@@H](COC[C@@H](O)CN2CC2CCOCC2)O1)NCC1CC1	x	x	x	3	x	7	x
Cc1cc(C)nc(-n2nc(C)cc2NC(=O)CN2CCC(C)CC2)n1	3	-13	4.9*	1	21	x	-6
CC(C)Cn1nc(NC(=O)c2ccco2)c2cc3ccccc3nc21	9	-32	6.8*	x	-1	-54	-2
CCN(CC)c1nc(C)nc2c1sc(=S)n2C	4	-8	8.0*	x	7	-32	-6
COc1ccc(Cn2c(=O)c3[nH]cnc3n(-c3ccccc3C)c2=O)cc1	-3	-9	10*	x	7	-13	8
COc1ccc(NC(=O)CCc2nnc3ccc(N4CCC(C)CC4)nn23)cc1	-6	-46	-1	1	8	-12	x
COc1ccc(-c2csc3ncnc(N4CCN(C(=O)c5ccco5)CC4)c23)cc1	-1	x	11*	9	-1	-13	-5
CCN(C(=O)CN1C(=S)NC(C)(C)CC1C)c1ccc(C)c(C)c1 (stereo not given)	2	-29	9.3*	-7	-7	-4	-2
COCC(=O)Nc1ccc2c(c1)C(=O)N(C)[C@H]1CC[C@@H](CC(=O)NC3CCCC3)O[C@@H]1CO2	x	x	x	-2	x	x	x
COC(=O)C[C@@H]1CC[C@H]2[C@@H](COc3ccc(NC(=O)c4cccc(Cl)c4)cc3C(=O)N2C)O1	x	x	x	-5	x	4	x
O=S(=O)(NCC[C@@H]1CC[C@H](NS(=O)(=O)c2cccc(Cl)c2)[C@H](CO)O1)c1cccc(F)c1	x	x	x	-9	x	6	x
CCOc1ccc(N(C(=O)c2snc(C(N)=O)c2N)C(C(=O)NC2CCCC2)c2ccncc2)cc1 (stereo not given)	36	-27	0	-2	5	-14	x
CN(C(=O)CN1CCCCCC1)c1c(N)n(Cc2ccccc2)c(=O)[nH]c1=O	8	x	12*	-6	6	-44	-4
CC(C)NC(=O)N(C)C[C@@H]1Oc2ccc(NC(=O)CCC(F)(F)F)cc2C(=O)N([C@@H](C)CO)C[C@H]1C	x	x	x	-2	x	4	x
CN(C)S(=O)(=O)c1cccc(NC(=O)COC(=O)CCc2nc3ccccc3s2)c1	6	-13	6.7*	5	11	x	5
CS(=O)(=O)c1ncc(Cl)c(C(=O)Nc2ccc(OC(F)F)cc2)n1	38	5	-5	4	-22	-7	x
O=C(NCCCN1CCN(c2ccccc2F)CC1)Nc1ccc(F)cc1	10	12	1	-5	18	x	x
O=C(NCCN1CCOCC1)c1cc2ccccc2[nH]1	-11	-1	8.2*	1	8	x	0
SMILES	UBC13 polyUb	FID counter	MIN6 prolif-1	RAD54 branch	PREPL inhibitor	RAD52 anneal inh	MIN6 prolif-2
CCN(C(=O)CSc1ncccn1)c1c(N)n(Cc2ccccc2)c(=O)[nH]c1=O	-3	x	16*	-5	x	-15	-2
Cn1c(COc2ccccc2O)[n+](C)c2ccccc21	4	-1	2	3	2	1	x
Fc1ccccc1Cc1noc(CN2CCC(OCc3cccnc3)CC2)n1	3	-25	7.7*	4	7	1	-3
COc1ccc(NC(=O)c2ccccc2NS(=O)(=O)c2ccc(C)cc2)c([N+](=O)[O-])c1	-11	0	6.2*	x	1	x	-6
COc1ccc(COn2c(=O)c(C)[n+]([O-])c3ccccc32)cc1OC	6	-12	5.1*	-16	-1	x	1
CCOC(=O)C1CSc2[nH]c(=O)sc2C1c1ccccc1 (stereo not given)	1	-23	12*	1	-6	x	-4
CCCc1nc(Cl)c(C#N)c2c1CCCC2	8	-8	9.0*	x	0	-15	7
O=C(c1ccco1)N1CCCC(c2nc3c(nnn3Cc3c(Cl)cccc3Cl)c(=O)[nH]2)C1 (stereo not given)	5	-42	8.4*	0	0	-73	-6
Cc1c(CCOC(=O)C23CC4CC(CC(C4)C2)C3)sc[n+]1Cc1ccccc1	14	12	-6	-2	20	-9	x
CC(C)(C)c1ccc(C(=O)NC2CCN(Cc3ccccc3)CC2)cc1	2	4	-3	5	-2	-38	x
OC(c1ccc(Cl)cc1)c1nccc2ccccc12 (stereo not given)	4	-9	5.5*	-13	1	-5	-6
COC(=O)Cc1cc(=O)[nH]c(/N=C(\N)Nc2ccccc2)n1	17	-10	0	x	10	x	x
C[C@@H]1CN([C@H](C)CO)S(=O)(=O)c2ccc(C3=CCCCC3)cc2O[C@H]1CN(C)C(=O)C1CC1	x	x	x	0	x	4	x
CN(C)CC(=O)N1CCCCN2[C@@H](CO)[C@@H](c3ccc(-c4ccccc4)cc3)[C@@H]2C1	x	x	x	12	x	23	x
C[C@H]1CN([C@@H](C)CO)C(=O)c2cc(NC(=O)C3CC3)ccc2O[C@@H]1CN(C)Cc1ccc(C(F)(F)F)cc1	x	x	x	1	x	-1	x
O=C(NCc1ccco1)C1CC(=O)N(c2ccc(O)cc2)C1 (stereo not given)	4	-6	4.7*	-8	-4	x	-1
COc1cccc(/C=N/n2c(C3CCCCC3)n[nH]c2=S)c1	1	-33	6.9*	14	2	-13	-6
Fc1ccccc1NC(=S)N1CCN(Cc2ccc3c(c2)OCO3)CC1	5	-5	7.4*	x	6	-6	-2

Screening data (PubChem BioAssay)
